Results published in PubChem BioAssay.
Activity calls are given as the source filed them. How the calls were made is not given here.

These compounds were tested against Pantothenate synthetase (Mycobacterium tuberculosis (strain ATCC 25618 / H37Rv)) (UniProt P9WIL5) (assay: Recombinant Mtb pantothenate synthetase (PanC) inhibitors, coupled enzyme, confirmatory (AID 375;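 further: 0% = full reaction with vehicle and 100% = no enzyme background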)). Settings: coupled enzyme assay; at 10 µM, stronger effect = higher value.
Chain of Pantothenate synthetase (Mycobacterium tuberculosis (strain ATCC 25618 / H37Rv)) (P9WIL5 whole entry, looked up): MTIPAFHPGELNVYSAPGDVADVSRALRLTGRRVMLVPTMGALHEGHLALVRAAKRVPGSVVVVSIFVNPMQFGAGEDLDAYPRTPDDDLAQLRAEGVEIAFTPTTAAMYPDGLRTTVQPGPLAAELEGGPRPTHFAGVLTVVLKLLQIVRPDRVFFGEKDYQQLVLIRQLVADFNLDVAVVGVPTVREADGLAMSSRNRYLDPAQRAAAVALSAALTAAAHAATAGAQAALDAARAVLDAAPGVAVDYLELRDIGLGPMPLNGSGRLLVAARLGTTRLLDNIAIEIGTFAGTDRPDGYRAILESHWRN

SMILES | inhibition
Cn1nnnc1SCC(=O)NCc1ccco1 | 5% (inactive)
Cc1cc(C(=O)Nc2cccc(O)c2)c(C)o1 | 20% (inactive)
O=C1CC(c2ccc(S(=O)(=O)N3CCN(c4ccccc4)CC3)cc2)CN1 (stereo not given) | 0% (inactive)
CCN(C(=O)COC(=O)c1cc(C)n(-c2ccc(F)cc2)c1C)C1CCS(=O)(=O)C1 (stereo not given) | 1% (inactive)
CC1CCC(NC(=O)C2CCN(c3cnccn3)CC2)CC1 (stereo not given) | 0% (inactive)
CCN(CC)S(=O)(=O)c1ccc(C(=O)Oc2ccc3c(c2)OCO3)cc1 | 2% (inactive)
Cc1ccc2nc(-c3ccccn3)cc(C(=O)N3CCN(c4ncccn4)CC3)c2c1 | 3% (inactive)
Cc1noc(C)c1COc1cccc(C(=O)Oc2ccc3c(c2)OCO3)c1 | 0% (inactive)
COc1cc2nc(SCC(=O)NC3CC3)n(CCC3=CCCCC3)c(=O)c2cc1OC | 1% (inactive)
COc1cc(Br)cc(CN2CCN(C/C=C/c3ccccc3)CC2)c1O | 0% (inactive)
c1ccc(OCCCn2nnc(-c3ccncc3)n2)cc1 | 3% (inactive)
COC(=O)Nc1ccccc1C(=O)N1CCCCC1 | 0% (inactive)
Cc1cc(C)c2c(n1)nn1c(NCCCN3CCOCC3)cc(C)nc21 | 9% (inactive)
COc1ccc(OC)c(NC(=O)CCNS(=O)(=O)c2cccs2)c1 | 0% (inactive)
C=C(C)CSc1nnc(-c2cccc(S(=O)(=O)N(C)C)c2)n1-c1cc(OC)ccc1OC | 1% (inactive)
Cc1ccc2c(C)nc(Nc3nc(CSc4nnnn4-c4ccccc4)cc(=O)[nH]3)nc2c1 | 11% (inactive)
CC1(C)C2CCC1(CS(=O)(=O)NCc1ccc(C(=O)O)cc1)C(=O)C2 (stereo not given) | 0% (inactive)
O=C(O)c1cccc(NS(=O)(=O)c2ccc3nnn(O)c3c2)c1 | 0% (inactive)
COc1ccc(-c2nc(CS(=O)CC(=O)NCc3ccccn3)c(C)o2)cc1 (stereo not given) | 0% (inactive)
Cc1c(Br)c(C(F)(F)F)nn1CC(=O)NCCN1CCOCC1 | 0% (inactive)

SMILES | inhibition
COCCN(CC(=O)NCc1ccccc1)C(=O)CCC(=O)Nc1ccccn1 | 0% (inactive)
COCCN(C(=O)c1csnn1)C(C(=O)NC1CCCCC1)c1cccs1 (stereo not given) | 2% (inactive)
CN1CCN(c2ncnc3c2cnn3-c2ccc(Cl)cc2)CC1 | 1% (inactive)
CCOCCCNC(=O)C(c1ccc(C)cc1)N(Cc1ccc2c(c1)OCO2)C(=O)c1cnccn1 (stereo not given) | 0% (inactive)
CCC(=O)c1ccc(O)cc1 | 0% (inactive)
CCCCN(CC)CCCNC(=O)CS(=O)(=O)Cc1nc(-c2cccc(OC)c2)oc1C | 0% (inactive)
O=C(Nc1ncnc2sc3c(c12)CCC3)c1ccco1 | 0% (inactive)
Cc1nnc(SCC(=O)N2CC(=O)Nc3ccccc32)n1-c1ccccc1 | 2% (inactive)
CC(C)(C)c1ccc(OCC(=O)O)cc1 | 1% (inactive)
Cc1ccc2c(c1)c1c(n2CC(O)Cn2c(C)nc3ccccc32)/C(=N\O)CCC1 (stereo not given) | 5% (inactive)
CCOC(=O)c1cccc(NC(=O)CSc2nc3ccccc3c(=O)n2CC)c1 | 0% (inactive)
CCC(=O)Nc1cc(C)c(NC(=O)C23CC4CC(CC(C4)C2)C3)cn1 | 5% (inactive)
COc1ccccc1CNC(=O)C1CCCN(S(=O)(=O)c2cccc3cccnc23)C1 (stereo not given) | 1% (inactive)
CC(=O)c1cc(-c2ccccc2)n(CC(=O)N2CCN(C3CCCC3)CC2)c1C | 11% (inactive)
COc1cc(OC)cc(OCC(O)Cn2cnc(-c3ccccc3)c2)c1 (stereo not given) | 0% (inactive)
CC(=O)c1c(C)[nH]c(C(=O)N2CCN(C(=O)c3ccco3)CC2)c1C | 0% (inactive)
Cc1cc(C(F)(F)F)nn1Cc1ccc(C(=O)NCc2ccco2)o1 | 0% (inactive)
Cc1cc(C(=O)CN2C(=O)c3ccccc3C2=O)c(C)n1Cc1cccs1 | 0% (inactive)
O=C(Cn1ccc2ccccc2c1=O)NCCC(=O)N1CCN(C(=O)c2ccco2)CC1 | 9% (inactive)
COCCNC(=O)NC(=O)COC(=O)Cc1ccc2c(c1)OCCO2 | 4% (inactive)
